Reference: PubChem BioAssay (EPA / NIEHS)
Records with an inconclusive call do not appear. The source made the active and inactive calls. Rule for the calls, unless noted: active = hit-call score of the fitted dose curve at least 0.9, where 1 is the maximum; inactive = score below 0.9.

Tests used:
[1] = molecular target: Nuclear respiratory factor 1 (Homo sapiens) (UniProt Q16656); test: ATG_NRF1_CIS: Attagene CIS-FACTORIAL HepG2 Assay for human Nuclear Respiratory Factor 1 (NRF1) Orphan Gene (AID 2282987); conditions: HepG2 NRF1 cis-element reporter, Attagene multiplex; actives raise or lower the signal
Sequence of Nuclear respiratory factor 1 (Homo sapiens) (Q16656 whole entry, looked up): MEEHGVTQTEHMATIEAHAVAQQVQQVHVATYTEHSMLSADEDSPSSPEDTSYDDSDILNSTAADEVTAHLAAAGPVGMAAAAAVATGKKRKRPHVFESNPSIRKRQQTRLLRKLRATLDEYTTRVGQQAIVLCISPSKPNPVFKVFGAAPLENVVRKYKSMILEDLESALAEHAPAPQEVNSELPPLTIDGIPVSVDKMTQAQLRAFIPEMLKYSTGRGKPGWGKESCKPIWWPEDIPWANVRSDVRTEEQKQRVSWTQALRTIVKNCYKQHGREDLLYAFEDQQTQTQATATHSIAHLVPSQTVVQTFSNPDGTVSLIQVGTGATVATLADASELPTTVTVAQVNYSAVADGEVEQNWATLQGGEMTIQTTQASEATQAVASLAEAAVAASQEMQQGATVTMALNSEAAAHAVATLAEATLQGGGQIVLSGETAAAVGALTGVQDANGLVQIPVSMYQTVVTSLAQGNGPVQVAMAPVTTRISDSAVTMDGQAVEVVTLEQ
How it was run: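 Endogenous NRF1-driven reporter transcription measured in transiently transfected human HepG2 liver cells. Readout: reporter mRNA by RT-PCR and capillary electrophoresis with fluorescence detection, 24 h post-dosing. Gain or loss of signal fitted relative to DMSO baseline.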

[2] = ATG_NFI_CIS: Attagene CIS-FACTORIAL HepG2 Assay for human Nuclear Factor I (NFI) (AID 2282989); conditions: HepG2 cis-regulatory reporter, NFI response element transcription; actives raise or lower the signal
How it was run: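 HepG2, transient MRTU, 24 h exposure; RNA→cDNA→PCR→FAM label→HpaI→CE fluorescence. Bidirectional fit, DMSO = baseline.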

[3] = molecular target: Myc proto-oncogene protein (Homo sapiens) (UniProt P01106); test: ATG_Myc_CIS: Attagene CIS-FACTORIAL HepG2 Assay for human Myelocytomatosis (Myc) Proto-Oncogene Transcription Factor (AID 2282990); conditions: HepG2, Attagene cis-reporter transcription factor activity; actives raise or lower the signal
Sequence of Myc proto-oncogene protein (Homo sapiens) (P01106 whole entry, looked up): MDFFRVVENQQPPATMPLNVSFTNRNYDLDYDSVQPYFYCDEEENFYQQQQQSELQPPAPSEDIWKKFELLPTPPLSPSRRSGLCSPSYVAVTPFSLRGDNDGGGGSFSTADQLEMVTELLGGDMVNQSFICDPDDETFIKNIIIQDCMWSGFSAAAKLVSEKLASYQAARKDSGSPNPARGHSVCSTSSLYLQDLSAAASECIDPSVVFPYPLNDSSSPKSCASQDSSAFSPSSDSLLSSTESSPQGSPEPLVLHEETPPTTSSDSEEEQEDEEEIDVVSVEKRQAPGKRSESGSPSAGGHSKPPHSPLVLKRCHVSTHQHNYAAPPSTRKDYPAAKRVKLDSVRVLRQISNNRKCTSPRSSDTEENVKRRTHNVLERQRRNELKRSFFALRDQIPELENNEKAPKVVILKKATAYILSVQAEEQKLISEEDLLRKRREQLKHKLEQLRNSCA
How it was run: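 Cells of the HepG2 human liver line bear multiple cis-driven reporter transcription units. Reporter mRNA after 24 h exposure is reverse-transcribed, amplified, labelled and resolved by capillary electrophoresis, with gain- or loss-of-signal fitting relative to DMSO.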

[4] = ATG_NRF2_ARE_CIS: Attagene CIS-FACTORIAL HepG2 Assay for human Nuclear Factor Erythroid 2 Related Factor 2 (NFR2) response to Antioxidant Response Elements (ARE) (AID 2282992); conditions: HepG2 Attagene ARE/NRF2 reporter, transcription factor activity; actives raise or lower the signal
How it was run: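 Readout: reporter mRNA quantified by RT-PCR plus FAM-labelled primer extension, HpaI digestion and capillary electrophoresis, 24 h after dosing transfected HepG2 cells. Gain or loss of signal is fitted bidirectionally against DMSO baseline.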

[5] = ATG_Oct_MLP_CIS: Attagene CIS-FACTORIAL HepG2 Assay for human Octamer-Binding Transcription Factor (Oct) (AID 2282993); conditions: HepG2 Attagene cis-factorial Oct reporter, mRNA; actives raise or lower the signal
How it was run: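 Multiplexed cis-reporter assay in human liver HepG2 cells, 24 h incubation. Reporter RNA amplified and labelled, then resolved by capillary electrophoresis; DMSO serves as negative control and baseline.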

[6] = BSK_3C_TissueFactor: BioMAP Diversity Plus: 3C Assay for Tissue Factor Biomarker Activity (AID 2282997); conditions: BioMAP 3C HUVEC, tissue factor biomarker readout; actives raise or lower the signal
How it was run: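 After a 24 h chemical exposure of primary human umbilical vein endothelial cells, Tissue Factor levels were quantified by ELISA.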

[7] = BSK_3C_uPAR: BioMAP Diversity Plus: 3C Assay for Urokinase-type plasminogen activator receptor (uPAR) Biomarker Activity (AID 2282998); conditions: BioMAP 3C HUVEC, uPAR biomarker ELISA; actives raise or lower the signal
How it was run: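 Dose primary human umbilical vein endothelial cells, incubate 24 h, measure cell-surface uPAR by ELISA, then fit the signal in both directions against the DMSO negative control.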

[8] = BSK_3C_VCAM1: BioMAP Diversity Plus: 3C Assay for Vascular cell adhesion molecule 1 (VCAM1) Biomarker Activity (AID 2282999); conditions: BioMAP 3C HUVEC, VCAM1 ELISA, cytokine-stimulated; actives raise or lower the signal
How it was run: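 Activity fitted in both directions relative to DMSO, with ELISA measurement of the surface marker on primary HUVEC (3C) at 24 h post-treatment; parallel SRB staining (0.1% SRB, TCA-fixed, 560 nm) flagged overt cytotoxicity.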

[9] = BSK_4H_Eotaxin3: BioMAP Diversity Plus: 4H Assay for Eotaxin 3 Biomarker Activity (AID 2283000); conditions: primary human endothelial cells (HUVEC); actives raise or lower the signal;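 for outcome: CCL26 protein level quantified by ELISA in parallel with SRB cytotoxicity check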
How it was run: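 Chemicals were added to human umbilical vein endothelium cultures, and Eotaxin-3 was quantified by ELISA at 24 h. Values were derived by bidirectional fitting with DMSO serving as negative control and activity baseline.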

[10] = read-out: Intercellular Adhesion Molecule 1 (ICAM1), ICAM1 (gene 3383); test: BSK_3C_ICAM1: BioMAP Diversity Plus: 3C Assay for Intercellular Adhesion Molecule 1 (ICAM1) Biomarker Activity (AID 2283003); conditions: primary human endothelial cells (HUVEC); actives raise or lower the signal
How it was run: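 Chemicals are dosed onto primary human umbilical vein endothelium (3C system). After 24 h, ICAM-1 is measured by ELISA, and responses are fitted bidirectionally relative to DMSO.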

[11] = BSK_3C_Proliferation: Cell Proliferation Assessment in the BioMAP Diversity Plus: 3C Assay (AID 2283006); conditions: primary human endothelial cells (HUVEC);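 for AC50: potency may reflect either rise or fall in cell number versus DMSO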
How it was run: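 Cells (human umbilical vein endothelial, sub-confluent) receive test chemical; after 48 h they are fixed in 10% trichloroacetic acid, stained with 0.1% SRB and read at 560 nm. Activity is referenced to DMSO, fitting increases and decreases.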

[12] = molecular target: Peroxisome proliferator-activated receptor gamma (Homo sapiens) (UniProt P37231); test: ATG_PPARg_TRANS: Attagene TRANS-FACTORIAL HepG2 Assay for human Peroxisome Proliferator-activated Receptor-gamma (PPARg) (AID 2283007; active = hit-call score of the fitted dose curve at least 0.9, where 1 is the maximum)
Sequence of Peroxisome proliferator-activated receptor gamma (Homo sapiens) (P37231 whole entry, looked up, the tested form may be a part): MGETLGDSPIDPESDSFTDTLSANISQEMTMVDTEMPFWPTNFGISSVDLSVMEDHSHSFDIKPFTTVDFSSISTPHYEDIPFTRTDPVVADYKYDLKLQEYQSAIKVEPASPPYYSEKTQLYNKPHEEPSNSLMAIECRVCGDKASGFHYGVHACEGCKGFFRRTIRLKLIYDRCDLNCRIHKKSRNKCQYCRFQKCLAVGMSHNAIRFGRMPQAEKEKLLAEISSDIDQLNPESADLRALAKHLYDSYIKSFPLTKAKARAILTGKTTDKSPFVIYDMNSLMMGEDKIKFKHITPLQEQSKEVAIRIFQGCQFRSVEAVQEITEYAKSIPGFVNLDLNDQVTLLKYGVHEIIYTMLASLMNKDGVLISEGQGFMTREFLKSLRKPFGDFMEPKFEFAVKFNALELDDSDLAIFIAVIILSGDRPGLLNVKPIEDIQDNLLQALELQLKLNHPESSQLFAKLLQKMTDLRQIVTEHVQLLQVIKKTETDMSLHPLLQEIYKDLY
How it was run: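 Read-out: reporter mRNA induction, detected by fluorescence after RT-PCR and capillary electrophoresis. Transiently transfected human HepG2 liver cells carrying a chimeric NR-Gal4 construct were dosed for 24 h; activity was fitted upward relative to DMSO.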

[13] = molecular target: Nuclear receptor subfamily 1 group I member 2 (Homo sapiens) (UniProt O75469); test: ATG_PXR_TRANS: Attagene TRANS-FACTORIAL HepG2 Assay for human Pregnane X Receptor (PXR) (AID 2283008; active = hit-call score of the fitted dose curve at least 0.9, where 1 is the maximum)
Sequence of Nuclear receptor subfamily 1 group I member 2 (Homo sapiens) (O75469 whole entry, looked up, the tested form may be a part): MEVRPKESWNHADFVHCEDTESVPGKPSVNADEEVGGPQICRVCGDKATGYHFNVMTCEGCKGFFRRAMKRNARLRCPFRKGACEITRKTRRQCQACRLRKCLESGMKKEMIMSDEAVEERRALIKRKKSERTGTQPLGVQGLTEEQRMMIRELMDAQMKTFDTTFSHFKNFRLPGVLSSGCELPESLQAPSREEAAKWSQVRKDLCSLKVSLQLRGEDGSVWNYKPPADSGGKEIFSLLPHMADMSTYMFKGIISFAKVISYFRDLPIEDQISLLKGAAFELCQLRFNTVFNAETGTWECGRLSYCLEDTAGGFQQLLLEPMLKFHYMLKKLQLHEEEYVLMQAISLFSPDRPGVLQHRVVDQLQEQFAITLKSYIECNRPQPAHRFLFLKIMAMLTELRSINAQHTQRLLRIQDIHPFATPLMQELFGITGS
How it was run: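 Trans-factorial format: exogenous NR-Gal4 fusion activity, not endogenous factor, in transfected human HepG2 liver cells. After 24 h dosing, RNA isolated, reverse-transcribed, amplified and resolved by capillary electrophoresis; induction scored versus DMSO.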

[14] = molecular target: human RAR-related Orphan Receptor beta (RORb), RORB (gene 6096) (UniProt Q92753); test: ATG_RORb_TRANS: Attagene TRANS-FACTORIAL HepG2 Assay for human RAR-related Orphan Receptor beta (RORb) (AID 2283010; active = hit-call score of the fitted dose curve at least 0.9, where 1 is the maximum)
Sequence of human RAR-related Orphan Receptor beta (RORb), RORB (gene 6096) (Q92753 whole entry, looked up, the tested form may be a part): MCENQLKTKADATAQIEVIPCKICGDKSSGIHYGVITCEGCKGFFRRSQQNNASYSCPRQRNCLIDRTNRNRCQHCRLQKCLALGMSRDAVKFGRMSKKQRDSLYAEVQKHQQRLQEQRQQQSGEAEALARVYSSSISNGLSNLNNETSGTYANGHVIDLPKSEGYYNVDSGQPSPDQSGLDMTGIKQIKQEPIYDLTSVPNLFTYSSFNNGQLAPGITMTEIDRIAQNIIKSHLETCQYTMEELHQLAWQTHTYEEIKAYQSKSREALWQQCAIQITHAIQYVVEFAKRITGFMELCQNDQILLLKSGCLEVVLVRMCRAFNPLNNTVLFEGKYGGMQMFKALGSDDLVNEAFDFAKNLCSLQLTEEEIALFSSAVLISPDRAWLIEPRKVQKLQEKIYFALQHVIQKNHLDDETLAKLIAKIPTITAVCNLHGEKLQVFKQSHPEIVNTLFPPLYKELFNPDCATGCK
How it was run: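 Transfect HepG2 with multiple GAL4-UAS reporter transcription units; dose chemicals for 24 h; isolate RNA, reverse-transcribe and PCR-amplify reporter sequences; label, digest and resolve fragments by capillary electrophoresis; fit increases relative to DMSO.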

[15] = molecular target: Retinoic acid receptor alpha (Homo sapiens) (UniProt P10276); test: ATG_RARa_TRANS: Attagene TRANS-FACTORIAL HepG2 Assay for human Retinoic Acid Receptor alpha (RARa) (AID 2283005; active = hit-call score of the fitted dose curve at least 0.9, where 1 is the maximum)
Sequence of Retinoic acid receptor alpha (Homo sapiens) (P10276 whole entry, looked up, the tested form may be a part): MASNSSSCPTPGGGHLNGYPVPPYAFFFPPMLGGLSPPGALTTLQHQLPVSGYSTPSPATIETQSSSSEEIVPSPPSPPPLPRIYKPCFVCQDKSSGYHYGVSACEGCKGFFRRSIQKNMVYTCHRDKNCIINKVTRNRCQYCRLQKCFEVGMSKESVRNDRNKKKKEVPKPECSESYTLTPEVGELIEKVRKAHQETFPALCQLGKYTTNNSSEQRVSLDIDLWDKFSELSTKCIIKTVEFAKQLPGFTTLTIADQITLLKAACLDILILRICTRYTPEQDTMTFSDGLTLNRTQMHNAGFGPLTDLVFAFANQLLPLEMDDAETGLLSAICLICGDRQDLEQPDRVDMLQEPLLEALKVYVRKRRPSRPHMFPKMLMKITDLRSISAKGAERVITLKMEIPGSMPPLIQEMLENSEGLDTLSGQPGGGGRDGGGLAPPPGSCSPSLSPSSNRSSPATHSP
How it was run: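 Reporter transcripts, measured by RT-PCR with fluorescent labeling and capillary electrophoresis after 24 h dosing, reflect activity of an exogenous human RARa–GAL4 fusion in transiently transfected HepG2. Fitted for increase relative to DMSO.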

[16] = molecular target: human Retinoic Acid Receptor gamma (RARg), RARG (gene 5916) (UniProt P13631); test: ATG_RARg_TRANS: Attagene TRANS-FACTORIAL HepG2 Assay for human Retinoic Acid Receptor gamma (RARg) (AID 2283009; active = hit-call score of the fitted dose curve at least 0.9, where 1 is the maximum)
Sequence of human Retinoic Acid Receptor gamma (RARg), RARG (gene 5916) (P13631 whole entry, looked up, the tested form may be a part): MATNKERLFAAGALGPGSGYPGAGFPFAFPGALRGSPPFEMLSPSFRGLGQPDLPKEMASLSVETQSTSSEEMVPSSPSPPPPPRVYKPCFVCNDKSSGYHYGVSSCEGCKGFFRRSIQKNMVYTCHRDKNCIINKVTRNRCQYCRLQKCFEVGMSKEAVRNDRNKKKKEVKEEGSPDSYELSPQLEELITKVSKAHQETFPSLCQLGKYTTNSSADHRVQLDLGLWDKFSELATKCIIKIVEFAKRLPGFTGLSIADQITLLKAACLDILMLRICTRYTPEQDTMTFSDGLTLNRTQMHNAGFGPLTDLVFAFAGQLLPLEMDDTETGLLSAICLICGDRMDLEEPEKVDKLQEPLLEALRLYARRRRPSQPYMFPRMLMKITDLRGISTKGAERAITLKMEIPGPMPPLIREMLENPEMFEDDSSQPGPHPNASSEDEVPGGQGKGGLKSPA
How it was run: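 TRANS format measured activity of exogenous NR-GAL4 fusion (RARg) in transfected HepG2 liver cells after 24 h dosing. Induced reporter RNA was detected by RT-PCR/capillary electrophoresis fluorescence, analysed in the positive direction against DMSO.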

[17] = molecular target: human RAR-related Orphan Receptor gamma (RORg), RORC (gene 6097) (UniProt P51449); test: ATG_RORg_TRANS: Attagene TRANS-FACTORIAL HepG2 Assay for human RAR-related Orphan Receptor gamma (RORg) (AID 2283011; active = hit-call score of the fitted dose curve at least 0.9, where 1 is the maximum)
Sequence of human RAR-related Orphan Receptor gamma (RORg), RORC (gene 6097) (P51449 whole entry, looked up, the tested form may be a part): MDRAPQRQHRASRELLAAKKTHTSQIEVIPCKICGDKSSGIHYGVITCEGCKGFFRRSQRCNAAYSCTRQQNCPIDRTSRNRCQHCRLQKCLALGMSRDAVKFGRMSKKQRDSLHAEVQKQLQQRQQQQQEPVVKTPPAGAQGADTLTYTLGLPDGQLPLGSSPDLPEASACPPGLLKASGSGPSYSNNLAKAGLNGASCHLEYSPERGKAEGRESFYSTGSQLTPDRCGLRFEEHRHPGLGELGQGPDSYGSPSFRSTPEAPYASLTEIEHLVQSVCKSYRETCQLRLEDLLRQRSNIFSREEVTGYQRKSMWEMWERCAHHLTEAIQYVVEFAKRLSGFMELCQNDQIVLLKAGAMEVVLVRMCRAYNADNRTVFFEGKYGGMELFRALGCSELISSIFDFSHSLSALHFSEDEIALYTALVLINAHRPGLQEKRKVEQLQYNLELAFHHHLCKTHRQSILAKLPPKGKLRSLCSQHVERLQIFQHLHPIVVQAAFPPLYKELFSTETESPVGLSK
How it was run: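 First, HepG2 liver cells were transfected with GAL4-UAS-driven reporter constructs and the RORg-Gal4 fusion. Next, they were treated with chemical for 24 h. Finally, reporter mRNA was quantified by RT-PCR and capillary electrophoresis, with upward activity fitted against DMSO.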

[18] = ATG_NF_kB_CIS: Attagene CIS-FACTORIAL HepG2 Assay for human Nuclear Factor Kappa B (NF-kB) (AID 2282991); conditions: HepG2 Attagene cis-factorial NF-kB reporter mRNA; actives raise or lower the signal
How it was run: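 Read-out: reporter transcript levels quantified by RT-PCR plus capillary electrophoresis of 6-FAM-labelled, HpaI-cut fragments. Transfected HepG2 cells, 24 h compound exposure, endogenous NF-kB-driven cis element; gain or loss scored versus DMSO.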

Which outcome [1] does the source give for `CNC(=O)/C=C(\C)OP(=O)(OC)OC` here?
The outcome was “inactive”.

And the outcome [2]?
The outcome was “inactive”.

And the outcome [3]?
The outcome was “inactive”.

What about the outcome [4] of the same compound?
Its outcome is “inactive”.

What about the outcome [5] of the same compound?
Its outcome is “inactive”.

And the outcome [6]?
The outcome was “inactive”.

What about the outcome [7] of the same compound?
Its outcome is “inactive”.

What about the outcome [8] of the same compound?
Its outcome is “inactive”.

What about the outcome [9] of the same compound?
The outcome was “inactive”.

And the outcome [10]?
Its outcome is “inactive”.

And the outcome [11]?
The outcome was “inactive”.

And the outcome [12]?
The outcome was “inactive”.

What about the outcome [13] of the same compound?
The outcome was “inactive”.

And the outcome [14]?
Its outcome is “inactive”.

With `OCCOc1ccccc1` as the compound, how does the outcome [1] read?
The outcome was “inactive”.

And the outcome [2]?
Its outcome is “inactive”.

And the outcome [3]?
The outcome was “inactive”.

What about the outcome [4] of the same compound?
The outcome was “inactive”.

And the outcome [5]?
The outcome was “inactive”.

What about the outcome [6] of the same compound?
The outcome was “inactive”.

What about the outcome [7] of the same compound?
Its outcome is “inactive”.

What about the outcome [8] of the same compound?
Its outcome is “inactive”.

What about the outcome [9] of the same compound?
Its outcome is “inactive”.

What about the outcome [10] of the same compound?
Its outcome is “inactive”.

What about the outcome [15] of the same compound?
The outcome was “inactive”.

And the outcome [11]?
Its outcome is “inactive”.

And the outcome [12]?
Its outcome is “inactive”.

What about the outcome [13] of the same compound?
Its outcome is “inactive”.

And the outcome [16]?
The outcome was “inactive”.

And the outcome [14]?
Its outcome is “inactive”.

And the outcome [17]?
Its outcome is “inactive”.

For `O=S1OCC2C(CO1)C1(Cl)C(Cl)=C(Cl)C2(Cl)C1(Cl)Cl` (stereo unspecified), which outcome [1] is on record?
The outcome was “inactive”.

And the outcome [2]?
The outcome was “inactive”.

And the outcome [3]?
Its outcome is “inactive”.

And the outcome [18]?
The outcome was “inactive”.

And the outcome [4]?
The outcome was “inactive”.

And the outcome [5]?
Its outcome is “inactive”.

What about the AC50 [6] of the same compound?
Its AC50 is 29 µM (active).

And the AC50 [7]?
Its AC50 is 15.9 µM (active).

What about the AC50 [8] of the same compound?
Its AC50 is 30.3 µM (active).

And the AC50 [9]?
The AC50 was 30.9 µM (active).

And the AC50 [10]?
Its AC50 is 33.9 µM (active).

And the outcome [15]?
Its outcome is “inactive”.

And the AC50 [11]?
Its AC50 is 24.5 µM (active).

And the outcome [12]?
Its outcome is “inactive”.

And the outcome [13]?
The outcome was “inactive”.
